We go through 40 sequences from the supplement of paper PMC10338343.

± gives the standard deviation.

This experiment relates to MILI (PIWIL2) piRISC loaded with piRNA #1 (26 nt). Briefly: pre-steady-state target cleavage rate (min^-1); guide: piRNA #1 5'p-UGAGGUAGUAGGUUGUAUAGUAUCCA; MIWI and MILI are mouse PIWI proteins and EfPiwi is from a freshwater sponge; tags in brackets are library labels; higher = faster piRNA-guided slicing of the target. Conditions: auxiliary factor: 500 nM mouse GTSF1. In short, it runs like this:
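Cleave-'n-Seq used a transcribed, DNA-blocked target RNA library at 0.1 nM and active affinity-purified piRISC with one synthetic guide at 1 nM, with or without 500 nM GTSF1 partner protein, in HEPES–potassium acetate buffer at 33 °C for 0–8 or 0–960 min. Uncleaved targets were sequenced and normalised to depth and to weakly complementary targets, and three trials were pooled with k3 capped at 0.0001 min^-1. The pre-steady-state cleavage rate was estimated by a burst-and-steady-state fit.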
In the case of GGAGACCUUACAUAACAACCUACUACCUCA, the “pre-steady-state target cleavage rate” value came out at 0.013 ± 0.0048.

Consider GGAGACCUAUGAUAUGUACCUACUAGGACA, for which the “pre-steady-state target cleavage rate” value was < 0.0001.

On to GGAGACCAAACUAUACAAGCUACUACCUCA, for which the “pre-steady-state target cleavage rate” value was 0.179 ± 0.025.

GGAGACCUUACUAAACAACGUACUACCUCA: the “pre-steady-state target cleavage rate” value was 0.015 ± 0.0024.

Take GGAGACCUAACUAUUCAACCUACUAGCUCA: the “pre-steady-state target cleavage rate” value was 0.089 ± 0.024.

In the case of GGAGACCUAAGUAUACAAGCUACUACCUCA, the “pre-steady-state target cleavage rate” value was 0.124 ± 0.011.

Turning to GGAGAGGAUACUAAACAACCUACUACGUCA, the “pre-steady-state target cleavage rate” value was 0.0356 ± 0.0057.

As for GGAGACCUAUGAUUACAACCUACUUCCUCA, the “pre-steady-state target cleavage rate” value was determined as 0.00303 ± 0.0022.

With GGAGACCUAACUUUACAACCUACUAGCUCA, the “pre-steady-state target cleavage rate” value stood at 0.0363 ± 0.017.

Turning to GGAGACCUAUGAUAUGAACCUACCUACCUCA, the “pre-steady-state target cleavage rate” value is < 0.0001.

For the sequence GGAGACCUAUGAUUACAUGCUACUACCUCA, the “pre-steady-state target cleavage rate” value is 0.00366 ± 0.0034.

As for GGAGACCUAUGAAUAGAACCUACUACCUCA, the “pre-steady-state target cleavage rate” value worked out at 0.00534 ± 0.0016.

In the case of GGAGACCUAUGAUAUGUUCCUACUAACUCA, the “pre-steady-state target cleavage rate” value was < 0.0001.

As for GGAGACCUAUGAUUACAACCUACUACCUACA, the “pre-steady-state target cleavage rate” value was 0.00666 ± 0.0024.

Consider GGAGACCUAUGUAUACAACCUACAACCUCA, for which the “pre-steady-state target cleavage rate” value was found to be 0.0609 ± 0.0082.

Consider GGAGACCUAUGAUUACAACCUACUUACCUCA, for which the “pre-steady-state target cleavage rate” value turned out to be 0.0057 ± 0.0019.

In the case of GGAGACCUAUGAUAUGUUCCUACUUACCUCA, the “pre-steady-state target cleavage rate” value is < 0.0001.

Turning to GGAGACCUAUGAAUACCACCUACUACCUCA, the “pre-steady-state target cleavage rate” value is 0.00372 ± 0.0036.

Turning to GGAGACCAUACAUAACAACCUACUACCUCA, the “pre-steady-state target cleavage rate” value was 0.0246 ± 0.0068.

For the sequence GGAGACCUAUGAUUACAACCUACUACUUCA, the “pre-steady-state target cleavage rate” value was determined as 0.00418 ± 0.0024.

For the sequence GGAGUGGAUUCUAUACAACCAACUACCUCA, the “pre-steady-state target cleavage rate” value was 0.00438 ± 0.0023.

Consider GGAGACCUAUCUAUAGAACGUACUACCUCA, for which the “pre-steady-state target cleavage rate” value amounted to 0.00596 ± 0.0017.

Turning to GGAGACCAUACUUUACAACCUACUAGCUCA, the “pre-steady-state target cleavage rate” value turned out to be 0.0628 ± 0.015.

In the case of GGAGACCUAAGUAUACAACCAACUACCUCA, the “pre-steady-state target cleavage rate” value turned out to be 0.00465 ± 0.0039.

For GGAGACCUAUCUAUACAACCUACUACCUAA, the “pre-steady-state target cleavage rate” value is 0.0733 ± 0.0096.

For GGAGACGAUACUAUAGUUCCUACUACCUCA, the “pre-steady-state target cleavage rate” value amounted to 0.161 ± 0.012.

Regarding GGAGACCUAUCUAAACAACCUACUUCCUCA, the “pre-steady-state target cleavage rate” value came out at 0.0303 ± 0.0063.

With GGAGACCUAUGAUAUGUUGCUACUGACCUCA, the “pre-steady-state target cleavage rate” value was < 0.0001.

Regarding GGAGACCUAUCUAUACAACCUAGUUCCUCA, the “pre-steady-state target cleavage rate” value stood at 0.0148 ± 0.0059.

With GGAGACCUAACUAUACAUCCUAGUACCUCA, the “pre-steady-state target cleavage rate” value was found to be 0.0577 ± 0.02.

Take GGAGACCUUACUAAACAACCAACUACCUCA: the “pre-steady-state target cleavage rate” value was determined as 0.00386 ± 0.0036.

As to GGAGACCUAUGUAAACAAGCUACUACCUCA, the “pre-steady-state target cleavage rate” value stood at 0.0459 ± 0.0073.

Consider GGAGACCUAACUAAACAACCUAGUACCUCA, for which the “pre-steady-state target cleavage rate” value amounted to 0.0123 ± 0.0073.

On to GGAGACCUUACUAUUCAACCUACAACCUCA, for which the “pre-steady-state target cleavage rate” value was 0.12 ± 0.013.

Turning to GGAGACCUAUGAUAACAACCUACUACUUCA, the “pre-steady-state target cleavage rate” value turned out to be 0.00299 ± 0.0028.

With GGAGACCUUACUAUACAACCUUCUACCACA, the “pre-steady-state target cleavage rate” value was 0.00842 ± 0.0039.

Regarding GGAGUGGAUACUAUACUUCCUACUACCUCA, the “pre-steady-state target cleavage rate” value was determined as 0.202 ± 0.013.

On to GGAGACCAUAGUAUACAUCCUACUACCUCA, for which the “pre-steady-state target cleavage rate” value amounted to 0.19 ± 0.014.

Regarding GGAGACCUAUCUAUCAACCUACUACCUCA, the “pre-steady-state target cleavage rate” value stood at 0.0205 ± 0.0047.

In the case of GGAGACCUAUCUAUACAAACUACUACCUCA, the “pre-steady-state target cleavage rate” value came out at 0.171 ± 0.015.
